Results on 40 compounds are retold here after PubChem BioAssay (EPA / NIEHS).

Activity calls are given as the source filed them. The calls were made as follows: active = hit-call score of the fitted dose curve at least 0.9, where 1 is the maximum; inactive = score below 0.9.

The nature of this test: ATG_DR4_LXR_CIS: Attagene CIS-FACTORIAL HepG2 Assay for human Liver X Receptor (LXR), DR4 submotif (AID 2282929). Particulars: HepG2 Attagene DR4 cis-reporter, mRNA transcription; actives raise or lower the signal. As to the method:
ATG_CIS is a cell-based, multiplexed-readout assay that uses HepG2, a human liver cell line, with measurements taken at 24 hours after chemical dosing in a 24-well plate.ATG_DR4_LXR_CIS is one of 52 assay component(s) measured or calculated from the ATG_CIS assay. It is designed to make measurements of mRNA induction, a form of inducible reporter, as detected with fluorescence intensity signals by Reverse transcription polymerase chain reaction (RT-PCR) and Capillary electrophoresis technology.Data from the assay component ATG_DR4_LXR_CIS was analyzed into 1 assay endpoint. This assay endpoint, ATG_DR4_LXR_CIS, was analyzed with bidirectional fitting relative to DMSO as the negative control and baseline of activity. Using a type of inducible reporter, measures of mRNA for gain or loss-of-signal activity can be used to understand the reporter gene at the transcription factor-level as they relate to the gene NR1H2 and NR1H3. Furthermore, this assay endpoint can be referred to as a primary readout, because this assay has produced multiple assay endpoints where this one serves a reporter gene function. To generalize the intended target to other relatable targets, this assay endpoint is annotated to the nuclear receptor intended target family, where the subfamily is non-steroidal.
Human liver HepG2 cells are transiently transfected with multiple reporter transcription units (MRTUs) in 6-well plates using FuGene 6 reagent (Roche; 3 ml FuGene/1 mg DNA). The MRTU constructs are regulated by a cis-regulating element (promoter). […] A major difference between the CIS and TRANS system is that in CIS activities of endogenous TFs are measured, whereas the TRANS assay evaluates changes in activities of exogenous, chimeric NR-Gal4 proteins. […] At the end of 24 hour incubation, total RNA was isolated using TriZol reagent (Invitrogen). The isolated RNA is then reverse-transcribed using oligo(dT) primer and Mo-MLV reverse transcriptase (Invitrogen) with DNAse I (Ambion) treatment for 30 min. The one-tenth of the produced cDNA was amplified by PCR using Taq DNA polymerase (Invitrogen) and two reporter sequence-specific primers. The PCR products were fluorescently labeled by primer extension with 6-arboxyfluorescein (6-FAM) 5'-labeled reporter sequence-specific primer (2 min at 95 C, 20 s at 68 C and 10 min at 72 C) and these products were digested with 5U of HpaI (New England Biolabs) for 2h at 37 C. The fragments were purified using Qiaquick PCR columns (Qiagen), analyzed on an ABI 3130xL genetic analyzer (Applied Biosystems) with peak positions identified by using a set of X-rhodamine (ROX)-labeled MapMarker1000 molecular weight standards (BioVentures). The raw capillary electrophoresis data was processed using Attagraph software (Attagene).
Take `O=C(Cc1ccccc1)OCCc1ccccc1`: the compound was classed as inactive.

`C1CN2CCN1CC2`: the compound was classed as inactive.

As usually defined, the AC50 is the concentration giving half of the maximal activity seen. In the case of `CCCCCCCCCCCCCCC(Br)C(=O)O` (stereo not given), the half-maximal activity concentration (AC50) was 27.4 µM (active).

Turning to `C1CCC(C2CCCCC2)CC1`, the outcome was inactive.

As to `C=CC(F)(C(F)(F)F)C(F)(F)C(F)(F)F` (stereo not given), the call was inactive.

As for `OC[P+](CO)(CO)CO`, the result was inactive.

With `CCCCN(CCCC)C(=S)[S-].CCCCN(CCCC)C(=S)[S-].[Ni+2]`, the compound was called inactive.

Take `C=CCCl`: the call was inactive.

On to `CC(=O)C(F)(F)C(F)(F)F`, for which the call was inactive.

Take `CC1(C)[C@H](/C=C2\CCSC2=O)[C@@H]1C(=O)OCc1coc(Cc2ccccc2)c1`: the AC50 was 17.9 µM (active).

`Cc1ccc(CCl)cc1`: the compound was classed as inactive.

With `BrCC(Br)c1ccccc1` (stereo not given), the outcome was inactive.

In the case of `CCOC(=O)CC(=O)CCl`, the AC50 was 61.6 µM (active).

In the case of `CCCCCCCCBr`, the compound was called inactive.

`N#Cc1ccncc1`: the result was inactive.

For `CCOC(=O)Cc1ccccc1`, the outcome was inactive.

Take `C=C(C)C(=O)OCCCCOC(=O)C(=C)C`: the call was inactive.

For `Oc1c(Cl)cc(Cl)cc1Cl`, the compound was called inactive.

As for `C[C@H]1C(=O)O[C@@H]2CCN3CC=C(COC(=O)[C@](C)(O)[C@]1(C)O)[C@H]23`, the compound was called inactive.

On to `CNC(=O)O/N=C/C(C)(C)S(C)(=O)=O`, for which the call was inactive.

In the case of `CCCCCCCCCCBr`, the compound was classed as inactive.

`CC(C)=CC1C(C(=O)OCc2cccc(Oc3ccccc3)c2)C1(C)C` (stereo not given): the AC50 is 22.3 µM (active).

As for `COc1ccccc1N`, the call was inactive.

In the case of `O=S1OC[C@@H]2[C@H](CO1)[C@]1(Cl)C(Cl)=C(Cl)[C@@]2(Cl)C1(Cl)Cl` (stereo not given in full), the AC50 is 27.1 µM (active).

Take `CC(C)N(C(=O)CCl)c1ccccc1`: the AC50 was 8.6 µM (active).

In the case of `CCCCS(=O)(=O)Cl`, the outcome was inactive.

Consider `O=c1nc(O)n(Cl)c(=O)n1Cl`, for which the compound was called inactive.

With `C[CH2][Hg][S]c1ccccc1C(=O)O`, the AC50 was 5.13 µM (active).

For the compound `CC(C)O.CC(C)O.OCCN(CCO)CCO.OCCN(CCO)CCO.[Ti]`, the result was inactive.

In the case of `CCCCCCCCCCCCBr`, the AC50 was 48.2 µM (active).

Take `CCOP(=S)(OCC)SCS(=O)(=O)C(C)(C)C`: the AC50 was 29.2 µM (active).

As for `Nc1cccnc1`, the compound was called inactive.

As for `Cc1cc(C)cc(C)c1`, the compound was called inactive.

Turning to `N#Cc1cccnc1`, the result was inactive.

With `C[C@]12CC[C@@H](O)C[C@@H]1CC[C@@H]1[C@@H]2CC[C@]2(C)C(=O)CC[C@@H]12`, the result was inactive.

For the compound `Clc1cc(C(Cl)(Cl)Cl)cnc1Cl`, the AC50 is 8.81 µM (active).

In the case of `CCOP(=S)(OCC)O/N=C(\C#N)c1ccccc1`, the AC50 is 27.7 µM (active).

Take `N#CCC#N`: the result was inactive.

Turning to `CCCCCCCCCCCCN(C)C`, the half-maximal activity concentration (AC50) was 50.9 µM (active).

Take `Cc1ccccc1OP(=O)(Oc1ccccc1C)Oc1ccccc1C`: the AC50 was 13.9 µM (active).
